The list is not random: actives were taken first. Their share in the collection is about 3.5%.
mHTT-CaM PPI inh – mutant huntingtin-calmodulin interaction inhibitors – biochemical, AlphaScreen, primary screen | P42858 | AlphaScreen His-mHTT/GST-CaM binding, luminescence | inhibition, % at 15 µM | 3.6% of 190,000 active | AID 1671202, 2021;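 also: 0% = both proteins with DMSO and 100% = one protein alone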
Pf apPOL block – Pf-apPOL inhibitors, biochemical, fluorescence. Recombinant Pf-apPOL, molecular beacon fluorescence, 1.5 h. inhibition, % at 10 µM. 0.25% of 210,000 active
Active calls of the source: *; nt = no result given. Rule as the data show it: active = inhibition above about 50%; inactive = the rest.

SMILES	mHTT-CaM PPI inh	Pf apPOL block
CC(=O)NC(c1ccc([N+](=O)[O-])cc1)c1ccc2cccnc2c1O (stereo unspecified)	100.3*	-3.8
C(=NN=Cc1cccnc1)c1cccnc1	nt	0.6
COc1ccc(O)c(CN2CCCC(C)C2)c1 (stereo unspecified)	2.7	3.0
CSc1cc(-c2cccs2)[nH]c(=O)c1C#N	nt	-4.0
O=C1c2cccnc2C(=O)N1c1ccc(Cc2ccc(N3C(=O)c4cccnc4C3=O)cc2)cc1	80.0*	7.6
CCC(Sc1nc2ccccc2o1)C(=O)Nc1nnc(C)s1 (stereo unspecified)	0.0	85.3*
Cc1ccc(C2=NN(C(=O)CCC(=O)O)C(c3ccc(Br)cc3)C2)cc1 (stereo unspecified)	11.0	72.5*
Cc1noc(C2CN(C(=O)NC(C)C)CCC2NC(=O)c2cccnc2)n1 (stereo unspecified)	-1.9	-10.6
COc1ccccc1C(=O)N/C(=C/c1ccc2c(c1)OCO2)C(N)=O	-1.0	1.3
O=C(CSc1nc2ccccc2n1S(=O)(=O)c1cccs1)NCc1ccccc1	16.0	4.7
COc1ccccc1NC(=O)c1cc2c(=O)n3ccccc3nc2s1	8.0	5.1
CCC1(C)CC(CCNCc2ccc(N(C)C)cc2)(c2ccc(OC)cc2)CCO1 (stereo unspecified)	86.0*	0.5
CCNc1nc(NCC)nc(OCCNS(=O)(=O)c2cc(C)ccc2C)n1	1.0	89.0*
CCOC(=O)N1CCc2nn(CC(=O)NCCCc3ccccc3)c(=O)cc2C1	15.0	1.1
Cc1ccc(C(=O)N2CC(=O)Nc3ccc(Br)cc3C2c2ccccc2)cc1C (stereo unspecified)	98.0*	-4.1
CCOc1c(OC)cc(C2C(C#N)=C(N)Oc3n[nH]c(-c4ccc5c(c4)OCO5)c32)cc1OC (stereo unspecified)	38.0	-0.1
CC(NC(=O)Nc1ccc(Cl)c(Cl)c1)c1ccccc1 (stereo unspecified)	72.9*	-0.8
COc1ccc(Cl)cc1S(=O)(=O)N1CCCC1C(=O)NCCc1csc(C)n1 (stereo unspecified)	-6.0	-6.1
Cc1n[nH]c(C)c1Sc1ccccc1N=Cc1cc(Br)ccc1O	58.0*	-1.7
c1ccc(-c2cn(-c3ccccc3)c3ncnc(NCc4cccnc4)c23)cc1	43.0	-8.6
Cc1ccc(C2CC(C(F)(F)F)n3nc(C(=O)Nc4cccnc4)cc3N2)cc1 (stereo unspecified)	8.0	-1.5
Cc1cc(=O)n2c(CCNC(=O)COc3ccccc3F)csc2n1	-3.9	16.1
CCc1ccccc1NS(=O)(=O)c1cc(Cl)ccc1Cl	-28.0	1.4
CN(C)CCCNC(=O)c1cccc([N+](=O)[O-])c1	-0.2	-1.9
COc1ccc(Cl)cc1NC(=O)c1c(NCc2ccccn2)sc2c1CCCC2	75.0*	-17.4
SMILES	mHTT-CaM PPI inh	Pf apPOL block
CC(C)NC(=O)Cc1cn2cc(Br)ccc2n1	-2.1	-1.4
Fc1cccc(C2C=C(c3ccc(Cl)cc3)Nc3ncnn32)c1 (stereo unspecified)	-1.0	-2.9
COc1cc(OC)cc(C(=O)Nc2c3c(nn2-c2cccc(C)c2)CSC3)c1	22.0	-0.6
COc1ccc(S(=O)(=O)N=C2C=C(Nc3ccc(C)cc3)C(=O)c3ccccc32)cc1	75.0*	-3.0
N#CCc1ccc(NC(=O)c2cc(Cl)cc(I)c2O)cc1	-1.0	0.1
COc1ccc(C2=NN3C(C2)c2cccc(OC)c2OC32CCCCC2)cc1OC (stereo unspecified)	52.0*	-10.5
CCn1cc(CC(=O)NCCc2ccc(OC)c(OC)c2)c2ccccc21	-2.0	-1.5
Cn1nc(C(=O)N2CCN(Cc3nc4ccccc4n3C)CC2)ccc1=O	-4.9	-4.3
CCC(=O)N1CCc2cc(OC)c(OC)cc2C1COc1ccc(OC)cc1 (stereo unspecified)	1.6	2.0
O=c1[nH]c(=O)n(-c2ccccc2F)c(O)c1C=C1C=Nc2ccc(Br)cc21	100.0*	5.2
Cc1ccc(NC(=O)Nc2ccc3c(c2)N(S(C)(=O)=O)CC3)cc1Cl	-0.4	-1.8
O=[N+]([O-])c1cc(C(F)(F)F)ccc1Sc1ccccc1	55.0*	-4.4
CC1CCN(C(=O)C2c3ccccc3CCN2CC(=O)Nc2ccc(Cl)cc2)CC1 (stereo unspecified)	61.8*	-4.2
c1cc2c(cc1CNc1ccc3cn[nH]c3c1)OCO2	63.7*	-6.1
COc1ccc(CCNC(=S)NC23CC4CC(CC(C4)C2)C3)cc1OC	-4.4	-4.1
O=C(c1ccc(F)cc1)N1CCN(c2ccccc2)CC1	-2.5	-2.6
O=C(Cc1csc(NC(=O)c2cnccn2)n1)Nc1cccc(C(F)(F)F)c1	84.4*	8.1
O=C(NCCNC(=O)c1ccc(F)c(F)c1)c1ccc(NC(=O)c2ccc(F)cc2)cc1	69.3*	38.5
Cc1ccccc1CNC(=O)c1cnn2c3c(cnc12)CCCCCC3	-4.9	-1.1
COc1ccccc1-n1c(CSc2ccccc2[N+](=O)[O-])n[nH]c1=S	nt	1.2
O=C1CC(c2cccs2)CC2=C1C(c1ccc(Cl)cc1)Nc1ccccc1N2 (stereo unspecified)	33.0	-20.6
C[n+]1ccc(/C=C/c2ccc3c(c2)OCO3)c2ccccc21	8.0	-13.1

Assay outcomes: PubChem, University of Kansas High Throughput Screening Laboratory
